# Measured values taken from PMC5540273 (PLoS ONE, 2017).
# How the values were obtained:
# Conditions in all cases: concentration: 1 μM, replicates: in singlicate; n = 1
# DYRK1B = system: DYRK1B
# DYRK2 = system: DYRK2
# EGFR = system: EGFR
# EIF2AK1 = system: EIF2AK1
# EPHA1 = system: EPHA1
# EPHA2 = system: EPHA2
# EPHA3 = system: EPHA3
# EPHA4 = system: EPHA4
# EPHA5 = system: EPHA5
# EPHA6 = system: EPHA6
# 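Further: KINOMEscan kinase panel screen.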
SMILES,%Inh (DYRK1B) [%],%Inh (DYRK2) [%],%Inh (EGFR) [%],%Inh (EIF2AK1) [%],%Inh (EPHA1) [%],%Inh (EPHA2) [%],%Inh (EPHA3) [%],%Inh (EPHA4) [%],%Inh (EPHA5) [%],%Inh (EPHA6) [%]
COc1ccc(C)c(Nc2ccnc(Nc3ccc(-c4cnc[nH]4)cc3)n2)c1.Cl [GW784041],0,0,28,0,62,45,3,31,4,12
Cl.Cl.NCC(NC(=O)c1cc(-c2cccnc2)c(-c2ccnc3[nH]ccc23)s1)c1ccccc1 (stereo not drawn) [GSK1323434],17,33,72,0,4,10,40,0,0,2
Cc1ccc(O)cc1Nc1ccnc2cc(-c3ccc(CN4CCCCC4)o3)ccc12 [GW557777],0,2,46,0,99.7,94.5,94.9,96.2,99.8,90
CN(C)c1ncnc2nc[nH]c12 [SKF-31736],39,23,0,0,0,0,8,0,0,0
CC(C)c1nc(-c2cccc(NS(=O)(=O)c3c(F)cccc3F)c2)c(-c2ccnc(Nc3ccc(N4CCOCC4)nc3)n2)s1.Cl [GSK1723980],0,18,99.1,66,97.7,0,18,27,0,77
COC(=O)Nc1nc2ccc(Oc3ccc(CC(=O)Nc4cc(C(F)(F)F)ccc4F)cc3)cc2[nH]1 [GW680903],8,0,30,3,12,54,100,21,0,34
Nc1ncc(-c2cn[nH]c2)c2scc(-c3ccc4c(c3)CCN4C(=O)Cc3ccccc3)c12 [GSK2593067],0,7,25,48,26,0,0,0,0,12
Nc1ncc(-c2ccc3nccc(-c4ccncc4)c3c2)cc1S(=O)(=O)N1CCCCC1 [GSK1693850],2,22,1,0,0,21,22,3,0,0
CN(c1ccc(NC(=O)Nc2cccc(Cl)c2)cc1)c1ccnc(N)n1.Cl [GW830707],14,14,10,0,8,18,15,17,33,48
